Measurements reported in PubChem BioAssay AID1159580 (chemical genetic matrix, 2015).
The campaign covered roughly 5,500 compounds. About 2,000 (36%) were called active. Roughly 18% stayed inconclusive and do not appear here. No stated cut-off is given here; in the data, active means normalized growth mostly below about 0.91 (no sharp cut-off); inconclusive means no clear call, values can overlap the other calls; inactive means mostly above about 0.92. The list shows a part of the results.

Assay: chemical genetic growth profiling, strain panel (AID 1159580);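 further: tested at 20 µM; growth read once vehicle control cultures reached saturation at 30 °C; 1 = growth at the plate median or of vehicle wells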
Details: S. cerevisiae deletion strains, growth OD

Measured: normalized growth

Cc1ccc(=O)n(-c2ccccc2)c1
inactive: locus YAL013W, strain DEP1, stronger effect = lower value 1 | locus YAL040C, strain CLN3, stronger effect = lower value 1.01 | locus YCL061C, strain MRC1 (second series), stronger effect = lower value 1 | locus YDR363W, strain ESC2, stronger effect = lower value 1 | locus YER002W, strain NOP16, stronger effect = lower value 0.975 | locus YGR078C, strain PAC10, stronger effect = lower value 1.02 | locus YNL128W, strain TEP1, stronger effect = lower value 0.991 | locus YNL175C, strain NOP13, stronger effect = lower value 1 | locus YNL197C, strain WHI3, stronger effect = lower value 1.01 | locus YNL224C, strain SQS1, stronger effect = lower value 1.01 | locus YNL322C, strain KRE1, stronger effect = lower value 0.998 | locus YOR083W, strain WHI5 (second series), stronger effect = lower value 1.01 | locus YPL055C, strain LGE1, stronger effect = lower value 1.02 | locus YPL241C, strain CIN2, stronger effect = lower value 1
